The entries come from a sample that favours hits as a whole.
ALOX12 inh = blocks human arachidonate 12S-lipoxygenase; purified 12hLO, xylenol orange hydroperoxide absorbance; hit rate 1.1% among 580,000; Potency, µM (highest dose often 108 µM), for inactives: at the top dose activity change, negative = inhibition, hits mostly inhibitors; also: potency is read from the fitted curve at half-maximal effect
Target sequence (P18054 whole entry, looked up): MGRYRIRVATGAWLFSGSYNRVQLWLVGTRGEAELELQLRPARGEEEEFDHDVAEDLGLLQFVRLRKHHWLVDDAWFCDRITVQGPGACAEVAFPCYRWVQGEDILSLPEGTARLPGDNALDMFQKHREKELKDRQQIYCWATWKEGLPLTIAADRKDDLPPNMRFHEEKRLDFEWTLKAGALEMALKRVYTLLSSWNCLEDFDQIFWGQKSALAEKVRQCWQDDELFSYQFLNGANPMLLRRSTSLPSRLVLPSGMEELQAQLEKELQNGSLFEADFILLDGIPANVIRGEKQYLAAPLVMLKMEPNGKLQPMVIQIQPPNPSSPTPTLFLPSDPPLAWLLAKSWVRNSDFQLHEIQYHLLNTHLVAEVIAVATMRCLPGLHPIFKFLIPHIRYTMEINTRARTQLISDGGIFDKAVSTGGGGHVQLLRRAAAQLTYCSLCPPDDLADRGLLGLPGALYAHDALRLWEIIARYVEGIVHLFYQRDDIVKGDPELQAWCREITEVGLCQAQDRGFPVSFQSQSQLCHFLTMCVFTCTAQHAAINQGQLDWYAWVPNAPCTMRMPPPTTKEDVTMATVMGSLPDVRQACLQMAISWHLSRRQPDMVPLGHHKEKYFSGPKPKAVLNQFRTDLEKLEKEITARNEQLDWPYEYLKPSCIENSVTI
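Hydroperoxide product was detected by ferrous iron/xylenol orange as the 573 to 405 nm absorbance ratio. Arachidonic acid at 40 uM (final) was turned over for 30 min at room temperature by 150 nM human 12hLO, pH 7.0 Hepes buffer, after 15 min compound preincubation.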
DT40 TDP1 no CPT = qHTS for Inhibitors of human tyrosyl-DNA phosphodiesterase 1 (TDP1): qHTS in cells in absence of CPT | DT40 Tdp1-/- hTDP1 cells, no CPT, ATP luminescence, 48 h | Potency, µM (top dose mostly 46.2 µM), without a hit: at the highest dose activity change, negative = growth inhibition, most hits filed as inhibitors | hit rate 15% among 420,000 | AID 686978, 2013; also: potency is read from the fitted curve at half-maximal effect; nearly all actives have a fitted effect of over 55% in size
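Growth of hTDP1-complemented DT40 Tdp1-knockout cells is measured by ATP luminescence after at least 48 hr compound exposure at 37 °C, with DMSO substituting for the 20 nM CPT used in the parallel screen.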
HT1080-NT tox = kills 2HG-producing HT-1080-NT fibrosarcoma cells; hit rate 1.6% among 360,000; Potency, µM (top dose mostly 46.1 µM), for the others: at the top dose activity, negative = less viability, hits mostly cytotoxic; HT-1080-NT fibrosarcoma viability, CellTiter-Glo ATP luminescence, 48 h;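 also: NT is the 2HG producing partner of a matched IDH1 knockdown line; potency is read from the fitted curve at half-maximal effect; 0% = DMSO-treated cells and -100% = media-only wells without cells; nearly all actives have a fitted effect of over 55% in size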
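HT-1080-NT fibrosarcoma cells (2HG-overproducing), 750 cells/well in RPMI with 5% FBS, dosed after 2 h and incubated 48 h at 37C. CellTiter-Glo luminescence normalized to DMSO and no-cell wells; concentration-response curves fitted and classed.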
IL-1B inflam inh = inhibitors of inflammasome signaling (IL-1 beta secretion). hit rate 4.7% among 360,000. activity change, % at 57.5 µM. THP-1 LPS/ATP IL-1B secretion, AlphaLISA, 16 h; hits give low values. AID 743279; in the data active = activity change below about -50%; inconclusive = mostly about -30% to -49%
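Secreted IL-1B measured by AlphaLISA bead assay after 16 h compound exposure of THP-1 cells; compounds (final up to 57.5 uM) added 1 h before LPS (250 ng/mL) and ATP (1.25 mM) stimulation; lower signal means less secretion.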
TDP1 cell CPT = DT40-hTDP1 cell growth loss with CPT; hit rate 12% among 420,000; Potency, µM (top dose mostly 46.2 µM), for the others: top-dose activity change, negative = growth inhibition, usual class: inhibitors; chicken DT40 Tdp1-/-;hTDP1 cells + 20 nM CPT, ATP luminescence, 48 h; also: potency is read from the fitted curve at half-maximal effect; nearly all actives have a fitted effect of over 55% in size
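Chicken DT40 Tdp1-/- cells stably complemented with human TDP1 were seeded at 400 cells/well in medium containing 20 nM camptothecin, exposed to pin-transferred compounds, and grown at 37 °C for at least 48 hr. Viability was read as ATP luminescence.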
HT1080 IDH1KD tx = kills HT-1080 cells with IDH1 knockdown. HT-1080 IDH1 knockdown viability, ATP luminescence, 48 h. Potency, µM (top dose mostly 46.1 µM), for the others: at the highest dose activity, negative = toxicity, usual class: cytotoxic. hit rate 2% among 360,000;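 also: potency is read from the fitted curve at half-maximal effect; 0% = DMSO wells and -100% = cell-free medium wells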
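After a 2 h attachment period, IDH1KD HT-1080 cells took pin-transferred compound for 48 h at 37 °C; ATP-based luminescence after 10 min room-temperature reagent incubation reported viability.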
* hit, by the source's call. Unless noted, calls follow the shape of the dose curve; as a rule, active = well fitted curve in the direction sought with a large enough effect; inconclusive = small, poorly fitted or top-dose-only effect, or another doubt; inactive = no such curve, though single readings can be large; an effect the other way counts as inactive or inconclusive. Unless noted, % is scaled to controls: 0 for no effect and ±100 for the full control effect.

How did CN(C)CCNC(=O)c1onc(CSc2ccc(F)c(F)c2)c1C(=O)NCCN(C)C do in these assays?
ALOX12 inh: 12.5%; DT40 TDP1 no CPT: 16.4µM*; HT1080-NT tox: -22.3%; IL-1B inflam inh: inconclusive; TDP1 cell CPT: -26.0%; HT1080 IDH1KD tx: -20.2%

What do the screens show for `CCCCOC(=O)n1c(SCC(=O)N(CC)CC)nc2ccccc21`?
ALOX12 inh: -16.8%; DT40 TDP1 no CPT: inconclusive; HT1080-NT tox: -4.1%; IL-1B inflam inh: -19.9; TDP1 cell CPT: 20.6µM*; HT1080 IDH1KD tx: 4.0%

What do the screens show for `Cc1ccccc1-c1nn(-c2ccc(F)cc2F)cc1CNCCN(C)C`?
ALOX12 inh: 41.9%; DT40 TDP1 no CPT: -25.4%; HT1080-NT tox: -3.8%; IL-1B inflam inh: inconclusive; TDP1 cell CPT: -12.6%; HT1080 IDH1KD tx: -20.6%

How did COCCCNC(=O)/C(C#N)=C/c1ccc(OCC(=O)O)c(OC)c1 do in these assays?
ALOX12 inh: -21.4%; DT40 TDP1 no CPT: -10.7%; HT1080-NT tox: 11.5%; IL-1B inflam inh: -3.1; TDP1 cell CPT: -2.2%; HT1080 IDH1KD tx: inconclusive

What do the screens show for `CCc1c(C)sc(NC(=O)OC)c1C#N`?
ALOX12 inh: 25.1µM*

What do the screens show for `Cc1ccc(S(=O)(=O)N(C)Cc2ccc(C(=O)N/N=C/c3ccc(OC(F)F)cc3)cc2)cc1`?
ALOX12 inh: -18.4%; DT40 TDP1 no CPT: 20.6µM*; HT1080-NT tox: -2.8%; IL-1B inflam inh: 9.8; TDP1 cell CPT: 14.6µM*; HT1080 IDH1KD tx: -8.8%

How did Cc1noc([C@@H]2CN(Cc3cc(F)cc(F)c3)C[C@H]2CO)n1 do in these assays?
ALOX12 inh: 15.6%

Results for CC(C)N1CCN(C(=O)c2ccc3c(c2)C(O)CCCCCN3C)CC1 (stereo unspecified) ?
ALOX12 inh: 14.1%

How did CCN1CCCc2cc(CN(CCN3CCOCC3)C(=S)Nc3ccc(OC)c(Cl)c3)ccc21 do in these assays?
ALOX12 inh: -21.1%; DT40 TDP1 no CPT: 9.2µM*; HT1080-NT tox: 0.4%; IL-1B inflam inh: 0.0; TDP1 cell CPT: inconclusive; HT1080 IDH1KD tx: -2.5%

Results for CC1Cc2ccccc2N1C(=O)CN1CCN(S(=O)(=O)c2cccs2)CC1 (stereo unspecified) ?
ALOX12 inh: 0.2%; DT40 TDP1 no CPT: 14.6µM*; HT1080-NT tox: 10.4%; IL-1B inflam inh: 0.0; TDP1 cell CPT: inconclusive; HT1080 IDH1KD tx: -0.2%

What do the screens show for `CC(C)(C)c1nc(SCC(=O)N2CCCC2)c2ccccc2n1`?
ALOX12 inh: 5.6%; DT40 TDP1 no CPT: 16.4µM*; HT1080-NT tox: 0.7%; IL-1B inflam inh: -18.4; TDP1 cell CPT: 20.6µM*; HT1080 IDH1KD tx: -1.3%

Results for O=C(C1CCOCC1)N1CCC(c2nc(C3CCOCC3)no2)C1 (stereo unspecified) ?
ALOX12 inh: 11.5%

What do the screens show for `O=C(NC[C@H]1O[C@@H](CC(=O)N2CCN(c3ccccc3)CC2)[C@H](O)[C@@H]1O)c1ccc(F)c(Cl)c1`?
ALOX12 inh: 10.5%

Results for COc1ccc(-c2nc(CNC(=O)Nc3ccc(C)c(Cl)c3)c(C)o2)cc1 ?
ALOX12 inh: 0.1%

How did CCc1cccc(NC(=O)CS(=O)Cc2nc(-c3ccc(C)cc3)oc2C)c1 (stereo unspecified) do in these assays?
ALOX12 inh: 20.7%; DT40 TDP1 no CPT: 16.4µM*; HT1080-NT tox: -5.2%; IL-1B inflam inh: 9.4; TDP1 cell CPT: inconclusive; HT1080 IDH1KD tx: -9.0%

Results for COC(=O)c1c(-c2cc(OC)cc(OC)c2)sc2ccc(OC)cc12 ?
ALOX12 inh: -14.5%; DT40 TDP1 no CPT: inconclusive; HT1080-NT tox: -5.7%; IL-1B inflam inh: -16.9; TDP1 cell CPT: inconclusive; HT1080 IDH1KD tx: -10.5%
